# According to PubChem BioAssay AID588342 (National Center for Advancing Translational Sciences (NCATS), 2011):
# The campaign covered roughly 360,000 compounds. About 25,000 (6.9%) were called active. Inconclusive results (about 9%) are left out. Shown is part of a subset that was picked to be rich in actives. A number with no mark means an inactive call. Calls follow the shape of the dose curve; as a rule, active = well fitted inhibition curve with a large enough effect; inconclusive = small, poorly fitted or top-dose-only effect; inactive = flat fitted curve, though single readings scatter.
# Molecular target: Luciferin 4-monooxygenase (Photinus pyralis) (UniProt P08659)
# Assay: qHTS profiling assay for firefly luciferase inhibitor/activator using purifed enzyme and Km concentrations of substrates (counterscreen for miR-21 project); also: nearly all actives have a fitted effect of over 55% in size;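 as to activity change, negative = inhibition: plate controls were vehicle for no effect and reference inhibitor for full effect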
# Conditions: purified FLuc, luminescence inhibition; series mostly up to 57.5 µM; activity change, negative = inhibition: at the top concentration
# Procedure, shortened: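 Purified P. pyralis luciferase (10nM final) with 10uM D-luciferin and 10uM ATP (Km levels) in 50mM Tris acetate pH 7.5, 10mM Mg acetate, 0.01% Tween-20, 0.05% BSA; qHTS 6-point titration, ~60 µM downward; luminescence read.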
# Potency is read from the fitted curve at half-maximal effect.
# Chain of Luciferin 4-monooxygenase (Photinus pyralis) (P08659 whole entry, looked up): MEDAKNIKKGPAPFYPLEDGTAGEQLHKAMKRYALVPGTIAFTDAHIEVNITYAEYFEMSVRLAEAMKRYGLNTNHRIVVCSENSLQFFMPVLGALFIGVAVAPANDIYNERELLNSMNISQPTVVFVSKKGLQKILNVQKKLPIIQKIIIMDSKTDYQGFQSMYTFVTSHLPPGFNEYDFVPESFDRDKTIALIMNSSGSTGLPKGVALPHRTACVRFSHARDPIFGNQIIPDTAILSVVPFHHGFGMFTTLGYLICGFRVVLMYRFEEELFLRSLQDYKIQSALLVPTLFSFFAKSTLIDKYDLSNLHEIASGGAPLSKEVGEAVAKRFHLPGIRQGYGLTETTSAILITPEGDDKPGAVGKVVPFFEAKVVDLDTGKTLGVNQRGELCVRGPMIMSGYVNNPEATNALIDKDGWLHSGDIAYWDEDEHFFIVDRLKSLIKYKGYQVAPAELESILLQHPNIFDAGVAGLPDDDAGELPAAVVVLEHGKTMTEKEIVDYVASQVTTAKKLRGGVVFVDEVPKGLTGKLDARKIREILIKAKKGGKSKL
SMILES,"activity change, negative = inhibition [%]",Potency
Cc1ccccc1Nc1nc(-c2cccnc2)cs1,–,6.01 µM (active)
COc1ccc(-c2noc(CCC(=O)N(C)c3ccccc3C)n2)cc1,-2,–
Cc1ccc(S(=O)(=O)N2CCCCC2)cc1NC(=O)[C@@H]1CCCN1C(=O)c1cccs1,0.451,–
Cc1cccc(NC(=O)CSc2ncc(-c3ccccc3)[nH]2)c1C,–,13.5 µM (active)
CNC(=O)C1CC(=O)N(c2ccc(OCC(=O)Nc3ccccc3C)cc2)C1 (stereo not drawn),-3.6,–
CCOC(=O)c1c(SCC(=O)Nc2cccc(C)c2C)nc(=O)[nH]c1C,2.11,–
Cn1c(CNC(=O)c2ccccc2F)nnc1SCc1ccc(F)cc1,-0.364,–
CCCc1cc(-c2n[nH]c(=S)n2Cc2ccccc2)cs1,-0.86,–
COc1ccc(NC(=O)Cn2c(=O)cc(C)c3c(C)nn(-c4cccc(Cl)c4C)c32)cc1OC,4.01,–
CCOc1ccc(-c2nc(C)sc2CC(=O)O)cc1,-4.12,–
COc1ccc(C(=O)NCC(=O)N/N=C/c2cccnc2)cc1,2.39,–
CC(=O)Oc1cccc(C(=O)Nc2ccccc2NC(=O)c2cccc(OC(C)=O)c2)c1,-0.563,–
Cc1cc(C)c2c(=O)[nH]c(SCC(=O)Nc3ccc(Br)cc3)nc2n1,-9.23,–
O=[N+]([O-])c1cccc(C2=NCCS2)c1,-8.97,–
CSc1ccccc1NC(=O)COC(=O)CCCOc1ccc(C)cc1,-0.833,–
CCOC(=O)c1c(C)[nH]c(C(=O)OCC(=O)N2CCCC2=O)c1C,–,12 µM (active)
CCOc1ccc(NC(=O)Nc2ccc(N(C)C(C)=O)cc2)cc1,0.16,–
Cc1ccc(F)cc1S(=O)(=O)N1CCC(c2nc3ccccc3s2)CC1,-14.2,–
O=C(Nn1cnc2ccccc2c1=O)c1ccccc1,2.64,–
CC1CCC(N2CC(=O)N(CCC3=CCCCC3)C(c3ccc(F)cc3)C2=O)CC1 (stereo not drawn),3.29,–
O=C(NC1=NCCS1)[C@H](Cc1ccccc1)N1C(=O)c2ccccc2C1=O,2.88,–
Cc1ccc(Nc2nc(Cl)c(C=O)s2)cc1,–,12 µM (active)
Cc1ccc(OCC(=O)Nc2ccc(NC(=O)c3cccs3)cc2)c(C)c1,-0.406,–
CCOC(=O)c1c(NC(=O)c2ccc(N3CCOCC3)c([N+](=O)[O-])c2)sc(C)c1C,0.104,–
Cc1ccsc1CN(C(=O)c1oc2ccc(Br)cc2c1C)C1CCS(=O)(=O)C1 (stereo not drawn),0.561,–
Cc1ccc(-c2nnc3c4ccccc4c(C)nn23)cc1NC(=O)c1cccc(Br)c1,3.27,–
O=C1C=C(c2ccnc3cc(Cl)ccc23)C[C@@H](c2ccc3c(c2)OCO3)C1,2.17,–

SMILES,"activity change, negative = inhibition [%]",Potency
Cc1cc(C(=O)N/N=C/c2ccccc2[N+](=O)[O-])c(C)o1,–,16.9 µM (active)
CN(Cc1cccnc1)C(=O)c1cc(COc2ccc3ncccc3c2)on1,-5.81,–
Cc1cc(/C=C2/SC(=O)N(CC(=O)N3CCCC3)C2=O)ccc1N1CCOCC1,–,16.9 µM (active)
COc1ccc(-c2cn[nH]c2-c2ccc(OC)cc2)cc1,4.38,–
CS(=O)(=O)c1ccc(-c2nnn(CC(=O)Nc3ccc4c(c3)OCCO4)n2)cc1,-1.07,–
CCN(CC)CC(=O)Nc1nn(-c2ccccc2)nc1C(N)=O,-26.6,–
COc1ccc(-c2cc(C(F)(F)F)nc(SCC(=O)N(C)Cc3ccccc3)n2)cc1OC,-5.79,–
CCC[C@H]1CCCC/C=C\CCCC(=O)OCCN1C(=O)OC(C)(C)C,1.02,–
Cc1c(NS(=O)(=O)c2cc(C(=O)NCCc3ccc(F)cc3)cc(Cl)c2Cl)c(=O)n(-c2ccccc2)n1C,0.627,–
CN1C(=O)/C(=C/c2ccco2)SC1=Nc1cccc(C(=O)O)c1,-13.8,–
COc1ccc(CC(=O)NCC(=O)N/N=C/c2cc(Br)ccc2OC)cc1,-11.2,–
COC(=O)c1cccc(NC(=O)c2cccc(N3C(=O)CCC3=O)c2)c1,-12.1,–
COc1cccc(/C=N/Nc2cc(C)nc(-c3ccccc3O)n2)c1O,–,7.57 µM (active)
Cc1cc(C)nc(S/C=C/C(=O)c2ccccc2)n1,–,3.79 µM (active)
NC(=O)c1cc(-c2cccnc2)nc2ccc(Br)cc12,-5.36,–
Cc1ccc2nc(-c3ccccc3)cc(C(=O)O)c2c1,–,12 µM (active)
Cc1cc(C)c(NC(=O)c2cc3sc(Cl)cc3n2C)c(C)c1,-8.09,–
Cc1ccc(SCCC(=O)Nc2cc(C)on2)cc1,-1.52,–
Cn1c(C(=O)Nc2cccc(C(F)(F)F)c2)cc2c(=O)n3ccccc3nc21,-8.11,–
CCOC(=O)c1nn(-c2cccc(C)c2)cc1C(=O)c1ccccc1,–,9.53 µM (active)
CC(=O)c1ccc(N2CCN(CC(O)c3ccccc3)CC2)cc1 (stereo not drawn),4.54,–
O=S(=O)(NCC(c1ccccc1)N1CCc2ccccc21)c1ccccc1 (stereo not drawn),-6.21,–
Cc1ccc(C)c(OCC(=O)Nc2sc3c(c2C#N)CCCC3)c1C,-19.4,–
CCOc1ccc(-c2ccc(SCC(=O)N3CCOCC3)nn2)cc1,–,3.38 µM (active)
CC1CCN(CC(=O)c2c[nH]c3ccccc23)CC1,-0.382,–
CCc1ccc(CN(C)Cc2nc(Cc3ccccc3)no2)nc1,3.54,–
